PAX8 reporter: PAX8 transcriptional activity inhibition. inhibition, % at 12.6 µM. 360,000 tested, 1.2% active. AID 652154. RMG-I TPO-luciferase reporter, SteadyGlo, 24 h;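 active = mean replicate inhibition at least 60% with every replicate also reaching 60%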;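 note: luciferase light reporting Pax8 driven TPO promoter activity; plate controls were median of neutral control wells for no effect and mitoxantrone controls for full effect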
TWEAK-Fn14 inh: inhibitors of TWEAK-Fn14 interaction signaling. 360,000 tested, 2% active. TWEAK-stimulated Fn14 reporter cells, luciferase luminescence, 8 h. inhibition, % at 10 µM; in the data active = inhibition above about 50%
TROY NFkB inh: inhibitors of TROY-dependent NF-kB signaling; Q293 LMP1-TROYcd NF-kB luciferase reporter, 4 h; inhibition, % at 10 µM; 360,000 tested, 0.98% active; AID 1347056;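 active = compounds whose plate-normalised and pattern-corrected inhibition of the luciferase reporter signal at the single screening dose is 50% or more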
EWS-Fli block: blocks EWS/Fli oncoprotein-driven transcription; A673 NR0B1-luciferase reporter, viability-normalised; inhibition, % at 12.6 µM; 350,000 tested, 0.67% active; AID 651661;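 active = mean inhibition of at least 50% after viability correction, with every replicate also passing that limit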;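 note: firefly luciferase signal divided by Alamar Blue viability fluorescence both relative to DMSO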
LGR2 inh: inhibitors of bursicon-induced Drosophila LGR2 receptor cAMP signaling; HEK293 LGR2, CRE-luciferase, bursicon-stimulated, 4 h; inhibition, % at 9.99 µM; 380,000 tested, 0.35% active; AID 720647;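 active = drop in luminescence signal, shown as inhibition above about 50% in the replicate tests, limit read from the data, passing the limit was not always enough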;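 note: agonist challenge used bursicon conditioned medium at about half maximal strength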
* marks the source's active call; other numbers are inactive results; u = inconclusive; x = not tested or not shown; ! = not active in a repeat. Shown are actives, neighbours in structure and some others; about 2.8% of the full set was active somewhere.

SMILES	PAX8 reporter	TWEAK-Fn14 inh	TROY NFkB inh	EWS-Fli block	LGR2 inh
C[C@H]1CCCCO[C@@H](CN(C)S(=O)(=O)c2ccc(Cl)cc2)[C@@H](C)CN([C@@H](C)CO)C(=O)c2cc(N(C)C)ccc2O1	70*	x	x	3	25
CC(=O)c1ccc2c(c1)CC1(C2)Cc2cc3c(cc2C1)C(=O)CC3 (stereo not given)	u	57*	51*	u	32
Cc1ccc(C)c(CSc2nc3[nH]ncc3c(=O)[nH]2)c1	11	33	20	58*	6
COc1ccc(C(=O)NC(=S)Nc2cccc(S(=O)(=O)N3CCOCC3)c2)cc1	14	2	9	29	1
NC(=S)Cc1nc2n(n1)Cc1ccccc1-2	x	21	-3	x	2
Cc1cccc(C(C(=O)NC2CCCC2)N(Cc2cccnc2)C(=O)c2csnn2)c1 (stereo not given)	-18	25	-4	6	-15
CC1CCc2nc(NC(=O)C3COc4ccccc4O3)sc2C1 (stereo not given)	6	96*	82*	-1	x
C[C@@H]1CCCCO[C@@H](CN(C)Cc2ccc(Cl)c(Cl)c2)[C@@H](C)CN([C@H](C)CO)C(=O)c2cc(NC(=O)c3ccccc3)ccc2O1	15	x	x	-16	20
Cc1nc(SCC(=O)NCC2CCCO2)c2c3c(sc2n1)CCC3 (stereo not given)	-7	15	0	4	-3
COC(=O)[C@H](Cc1ccccc1)NC(=O)N(C)Cc1ccccc1	-25	4	-8	-4	-24
CC(=O)Nc1ccc(Br)c2ccccc12	-10	5	2	2	x
CC(C)NC(=O)N(C)C[C@H]1OCCCC[C@H](C)Oc2ccc(NS(=O)(=O)c3ccc(F)cc3)cc2C(=O)N([C@H](C)CO)C[C@@H]1C	-6	x	x	-1	-5
C[C@@H]1CN([C@H](C)CO)S(=O)(=O)c2ccc(C#Cc3ccccc3F)cc2O[C@H]1CN(C)C(=O)c1ccc2c(c1)OCO2	63*!	43	17	15	2
C=CC(=O)N=c1sc2ccccc2n1-c1ccccc1	92*	23	38	4	-4
Cc1noc(C)c1NC(=O)Nc1ccc2c(c1)CC(=O)N([C@H](C)CO)C[C@@H](C)[C@H](CN(C)C(=O)Nc1ccc(F)cc1)O2	-5	x	x	-3	-6
C=CCC[C@@H](Cc1ccc(F)cc1)C(=O)OC[C@@H](Cc1c[nH]c2ccccc12)NC(=O)[C@H](CC=C)CC(=O)N(CCO)Cc1ccccc1	101*	58*	33	4	43
COc1ccc(S(=O)(=O)N2CC[C@@H]3[C@@H](CO)N(C)c4ccc(-c5ccc(F)cc5)cc4[C@@H]32)cc1	66*	x	x	42	-25
COc1ccc([C@H]2CC(=O)C=C(c3cc(C)ccc3OC)C2)cc1	19	10	7	60*	14
CC(C)NC(=O)Nc1ccc2c(c1)CC(=O)N([C@H](C)CO)C[C@H](C)[C@@H](CN(C)CC1CCCCC1)O2	7	x	x	2	-4
CCOc1ccc(C(C#N)N2CCOCC2)cc1OC (stereo not given)	3	-6	4	x	x
Oc1nc(Nc2cccc(Cl)c2)sc1/C=C1\C=Nc2ccccc21	5	53*	83*	-3	4
Cc1cc(C)cc(NS(=O)(=O)c2ccc(-c3cnc(C4CC4)o3)cc2)c1	75*	42	56*	x	-26
CCOc1ccc(NC(=S)Nc2cccc3cnccc23)cc1	4	19	-7	x	8
N#CC(=C=[N-])c1nc2ccccc2nc1-[n+]1cccc(NC(=O)c2ccc(F)cc2)c1	0	x	x	31	5
CO[C@H]1CN(C)C(=O)c2cc(NC(=O)C3CC3)ccc2OC[C@@H](C)N(CC2CC2)C[C@@H]1C	1	x	x	-2	17
SMILES	PAX8 reporter	TWEAK-Fn14 inh	TROY NFkB inh	EWS-Fli block	LGR2 inh
CSCC[C@H](NC(=O)OC(C)(C)C)C(=O)N/N=C/c1cccc2nccnc12	0	93*	17	4	14
Cc1noc(/C=C/Nc2ccc(F)cc2F)c1[N+](=O)[O-]	-157	-6	-15	-58	-108
CC(C)c1ccc(-n2c(-c3ccccc3)c[n+]3c2CCc2ccccc2-3)cc1	90*	84*	59*	59*	54*
CCCC(=O)N1CCC2(CC1)CN(C(=O)CC1CC1)[C@H](CO)c1c2c2ccc(OC)cc2n1C	-6	x	x	-3	-5
O=C(Nc1cc(Sc2ccccn2)cc([N+](=O)[O-])c1)c1cccc(F)c1	15	65*	28	x	3
CCCn1nc(C(=O)Nc2nc(-c3ccccn3)cs2)c2ccccc2c1=O	74*	-7	-6	11	x
CNC[C@@H]1Oc2ccc(NC(=O)Nc3cccc4ccccc34)cc2C(=O)N([C@H](C)CO)C[C@H]1C	-13	x	x	-5	11
CC(C)c1ccc(NC(=S)Nc2cccc3ccccc23)cc1	-62	53*	70*	9	16
CCOC(=O)C(=Cc1ccc(Br)cc1)C(=O)OCC	17	59*	28	u	19
CCCNC(=O)[C@@H]1[C@@H](CO)[C@@H]2Cn3c(ccc(-c4cccc(F)c4)c3=O)[C@H]1N2Cc1ccccc1F	-3	x	x	x	10
CC(=O)Nc1cccc(-c2ccnc3c2CC(C)(C(=O)Nc2ccc(Cl)cc2)O3)c1 (stereo not given)	56	-12	7	62*	-19
CCC1CCCCN1CC(=O)c1c(C)[nH]c2ccc(OC)cc12 (stereo not given)	7	85*	-3	-7	-8
COc1ccc(S(=O)(=O)Nc2ccc3c(c2)C(=O)N([C@H](C)CO)C[C@H](C)[C@H](CN(C)S(=O)(=O)c2ccc(C)cc2)OCCCC[C@H](C)O3)cc1	72*	x	x	9	-17
COc1ccc(-n2ncc3c(N4CCCCC4)ncnc32)cc1	x	104*	86*	x	x
C[C@H]1CN([C@@H](C)CO)C(=O)c2ccccc2-c2ccccc2CO[C@@H]1CN(C)S(=O)(=O)c1ccc(C#N)cc1	x	x	x	3	-3
C=CCN1C(=O)N(c2ccc(Cl)cc2)C(=O)C1CC(=O)Nc1ccc(F)cc1 (stereo not given)	-8	38	6	-1	15
C[C@@H]1CN([C@@H](C)CO)C(=O)c2cc(NC(=O)Nc3ccc(C(F)(F)F)cc3)ccc2O[C@@H](C)CCCCO[C@H]1CN(C)Cc1ccncc1	86*	x	x	14	-8

Bioassay records: PubChem, several laboratories
